FUS suppressor – qHTS for Suppressors of FUS Proteinopathy: Primary screen using FUS-linked yeast assay | AID 1347120, 2019 | Potency, µM (doses to about 76.6 µM), actives largely listed as activators | actives 0.24% (n = 390,000) | S. cerevisiae FUS-expressing, growth rescue, OD600, 24 h;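 also: plate controls were DMSO vehicle for no effect and reference control for full effect; nearly all actives have a fitted effect of over 55% in size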
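Steps: raffinose overnight preculture; dilution to OD 0.005 in 2% galactose minimal medium; compound addition (concentration series); 24hr at 30C, 99% humidity; absorbance read at 600 nm.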
TSG101-PTAP inh – qHTS Assay for Iinhibitors of HIV-1 Budding by Blocking the Interaction of PTAP/TSG101. AID 493005, 2010. 340,000 tested, under 10 active. Potency, µM (highest dose often 115 µM), inactives show at the top dose activity change, negative = inhibition, most hits filed as inhibitors. Fluorescence polarization, FITC-PTAP peptide / Tsg101 binding; active = well fitted inhibition curve with a large enough effect in the main read-out, with a control signal flat, not every such curve was filed as active; inconclusive = small, poorly fitted or top-dose-only effect, or effect the other way, or a change in a side signal; inactive = no such curve, though single readings can be large or run the other way; also: % of control where 0% means no effect
Target sequence (Q99816 whole entry, looked up): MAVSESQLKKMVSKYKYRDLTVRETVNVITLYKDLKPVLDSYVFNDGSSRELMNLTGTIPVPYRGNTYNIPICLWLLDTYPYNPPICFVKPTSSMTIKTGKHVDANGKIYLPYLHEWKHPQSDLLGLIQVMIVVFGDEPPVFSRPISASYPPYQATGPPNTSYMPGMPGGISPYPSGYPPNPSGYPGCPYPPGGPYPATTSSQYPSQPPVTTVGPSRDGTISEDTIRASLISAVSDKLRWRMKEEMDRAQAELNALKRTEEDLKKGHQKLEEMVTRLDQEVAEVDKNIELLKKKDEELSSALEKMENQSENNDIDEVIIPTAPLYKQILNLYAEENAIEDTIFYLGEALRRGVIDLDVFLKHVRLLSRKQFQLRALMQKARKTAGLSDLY
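FP read-out: FITC-PTAP peptide, 50 nM final, binding Tsg101 binding domain, 10 uM final; 20 min, r.t.; 10 mM HEPES pH 7.5, 0.15 M NaCl, 0.01% Tween 20, 3 mM EDTA, 0.1 mM TCEP.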
aSyn yeast inh – qHTS of alpha-syn Inhibitors | actives 0.14% (n = 370,000) | Potency, µM (highest dose often 46.1 µM), for inactives: top-dose growth rescue (activation), hits mostly activators | Yeast expressing alpha-synuclein, growth rescue, BacTiter-Glo, 24 h; also: % of control where 0% means no effect; nearly all actives have a fitted effect of over 65% in size
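Readout is rescue of growth in alpha-synuclein-expressing yeast, so inhibitors of toxicity appear as activators. Growth after 24 hr at 30 deg C in galactose medium is quantified by luminescence.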
TDP-43 yeast inh – qHTS of TDP-43 Inhibitors; actives 1.8% (n = 410,000); Potency, µM (series often up to 46.1 µM), without a hit: at the highest dose growth rescue (activation), hits mostly activators; TDP-43 expressing yeast growth rescue, BacTiter-Glo, 24 h; AID 652104, 2013; also: % of control where 0% means no effect; nearly all actives have a fitted effect of over 50% in size
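Yeast expressing TDP-43 (pregrown in raffinose, seeded at OD600=0.02 in galactose medium) exposed to compounds 24 hr at 30 deg C. Growth read by BacTiter-Glo luminescence; rescue of toxicity appears as increased signal.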
Abeta yeast res – qHTS for compounds that reverse cellular toxicity of Amyloid beta (A-beta) peptide in yeast: Primary Screen. actives 0.063% (n = 410,000). AID 1347071, 2019. yeast expressing A-beta42, growth rescue, OD600, 48 h; response scale: 0% DMSO, 100% iron-clioquinol control. Potency, µM (doses to about 46.1 µM), most hits filed as activators; also: nearly all actives have a fitted effect of over 55% in size
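Growth rescue measured by 600 nm absorbance after 48 h yeast culture at 30 C with compound. Values normalized between DMSO and an equimolar ferric chloride plus clioquinol control.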
* hit, by the source's call; i = inactive; ? = inconclusive; . = not tested or not shown; [ ] = remark or other dose. Rows were chosen to be rich in hits. Some 2.1% of all compounds tested hit in one or more screens of this group. Unless noted, calls follow the shape of the dose curve; as a rule, active = well fitted curve in the direction sought with a large enough effect; inconclusive = small, poorly fitted or top-dose-only effect, or another doubt; inactive = no such curve, though single readings can be large; an effect the other way counts as inactive or inconclusive. Potency is read from the fitted curve at half-maximal effect.

SMILES	FUS suppressor	TSG101-PTAP inh	aSyn yeast inh	TDP-43 yeast inh	Abeta yeast res
COc1cccc(C(O)c2nc(-c3ccc(F)c(Cl)c3)cs2)c1 (centres undefined)	i	.	?	?	i
CC1CCN(C2=NC(=O)/C(=C/c3ccccc3F)S2)CC1	i	1%	8%	13µM*	i
COc1ccc(Nc2nnc(SCC(=O)NC3CC3)s2)cc1	i	-1%	2%	9%	i
CCc1ccc(C(C)NC(=S)NC2CCCCC2)cc1 (centres undefined)	i	-5%	-16%	?	10µM*
COc1ccc(/C=C2/C(=O)OCc3cc(OC)c(OC)cc32)cc1	i	0%	4%	20µM*	i
COc1ccc(C(=O)/C=C/Nc2ccc([N+](=O)[O-])cc2C)c(OC)c1	i	?	-8%	-16%	i
O=C(Nc1ccc(F)cc1)c1ccc(CSc2ccc(Cl)cc2)o1	i	-7%	-5%	-9%[1.82 µM]	?
Cc1cccc(C)c1NC(=O)c1nc(S(=O)(=O)Cc2ccccc2)ncc1Cl	i	3%	19%	10µM*	i
S=c1[nH]nc(-c2ccc(Cl)cc2)n1-c1ccc(Cl)cc1	i	-10%	-3%	16%	10µM*
Cc1cccc(N2CCN(C(=O)c3ccc4ncsc4c3)CC2)c1C	i	-2%	22%	11µM*	i
COc1cc2c(cc1OC)CN(C(=O)c1cccc([N+](=O)[O-])c1)CC2	i	0%	?	22µM*	i
Cc1cc(NC(=O)Nc2cc(C)nn2-c2ccccc2)n(-c2ccccc2)n1	i	-5%	-1%	10%	i
Cc1ccccc1CS(=O)(=O)Cc1ccc(C(=O)Nc2ccc(F)cc2)o1	i	.	.	.	.
Cc1ccc(S(=O)(=O)NC(Cc2ccccc2)C(=O)NN)cc1 (centres undefined)	i	0%	-1%	2%	i
COc1ccc2nc3sc(C(=O)N4CCN(c5ccc(F)cc5)CC4)cc3cc2c1	i	.	.	10%	i
Cc1ccc2nc(-c3ccc(NS(=O)(=O)c4ccc(F)c(F)c4)cc3)sc2c1	i	-1%	-27%	25µM*	i
CCOC(=S)SCC(=O)Nc1nccs1	i	0%	-8%	22µM*	i
CN(C)c1ccc(/C=C2\C=Cc3ccccc32)cc1[N+](=O)[O-]	.	.	5%	.	.
COc1ccc(Cl)cc1NC(=O)CC(C)=O	i	-5%	1%	0%	i
CCSc1nc2ccccc2c(=O)n1CCc1ccc(OC)c(OC)c1	?	-5%	?	18µM*	i
COc1cccc(CNC(=S)Nc2cccc(Cl)c2C)c1	i	1%	1%	18µM*	?
Cc1cc(OC(F)F)ccc1NC(=S)NC1CCCC1	i	1%	4%	23%	13µM*
O=C(OCCOCCOC(=O)Oc1ccccc1)Oc1ccccc1	.	-1%	7%	14µM*	i
O=c1c2sccc2nc(SCc2ccc([N+](=O)[O-])cc2)n1Cc1ccccn1	.	-10%	3%	22µM*	i
CCOC(=O)C1CCN(C(=O)c2cc3c(-c4ccc(OC)c(OC)c4)nn(C)c3s2)CC1	i	-3%	-12%	14µM*	i
SMILES	FUS suppressor	TSG101-PTAP inh	aSyn yeast inh	TDP-43 yeast inh	Abeta yeast res
Cc1cccc(-n2ccnc2SCC(=O)Nc2cccc3ccccc23)c1	i	.	11%	22µM*	i
O=C(Cn1c2ncccc2c(=O)n1-c1ccccc1)Nc1cccc(C(F)(F)F)c1	i	.	.	19%	i
COC(=O)C1CN(Cc2ccccc2)CCS(=O)(=O)N1Cc1cn(Cc2ccccc2Br)nn1 (centres undefined)	14µM*	.	.	.	.
CCOC(=O)C1CCCN(C(=O)c2ccc(-c3ccccc3)cc2)CC1 (centres undefined)	i	.	7%	0%	i
Cc1ccccc1COC[C@H](CC(C)C)N1CCN(C(=O)c2cccc(C(F)(F)F)c2)CCC1=O	?	-2%	27%	11%	i
COc1ccc(C=NN=C2c3ccccc3-c3ccccc32)cc1O	.	-4%	1%	18µM*	i
CCn1c(=O)n(CC(=O)N2CCC(C)CC2)c(=O)c2ccccc21	i	.	.	.	.
C=CCSc1nnc(CCCCCN2C(=O)c3cccc4cccc(c34)C2=O)o1	i	-9%	-9%	22µM*	i
COC(=O)c1cc(N=Nc2c(C)[nH]c3ccccc23)cc(C(=O)OC)c1	i	-2%	1%	0%	i
COc1ccc(C2C3=C(N=C4SCC(=O)N42)c2ccccc2CC3)cc1OC (centres undefined)	35µM*	0%	1%	-25%	i
Cc1[nH]c2ccccc2c1N=Nc1cccc(C(=O)O)c1	i	-2%	-59%	18µM*	i
CCc1ccccc1NC(=O)N1CC(CC)Oc2ccc(Cl)cc21 (centres undefined)	?	.	.	8%	i
COc1ccc(-c2nc(Cn3c(=O)cc(-c4ccccc4)c4c(C)nn(C)c43)c(C)o2)cc1OC	i	.	.	-15%	i
COc1cc(-c2ccno2)ccc1S(=O)(=O)N1CCN(c2ccccc2)CC1	i	.	.	11µM*	i
O=C(C[n+]1ccccc1Br)c1ccc(F)cc1	.	.	0%	.	.
CC1CC(C)CN(S(=O)(=O)CCNC(=O)c2ccc3c(c2)OCO3)C1 (centres undefined)	i	-2%	4%	-3%	i
O=C(CSc1nnnn1C1CCCCC1)Nc1nc2c(s1)CCCC2	i	2%	?	13µM*	i
O=C(O)c1ccc(/C=N/Nc2cccc(C(F)(F)F)c2)cc1	i	-6%	-62%	?	i
Cc1ccc(/C=C2/NC(=O)N(Cc3ccccc3F)C2=O)s1	i	?	-11%	17%	i
O=C(Cc1ccc(OCCC2CCCCC2)cc1)NO	.	.	5.6µM*	.	.
O=C(CCc1nc2cccnc2n1Cc1cccs1)Nc1cccc(Cl)c1	i	.	.	?	i
CCSc1ccc(-c2cc(NC=O)c3ncc(-c4cccc(C(=O)NCCN(C)C)c4)n3c2)cc1	i	.	-20%	22%	i

Compound activity (PubChem)
